Compound activity: PubChem, several laboratories
Shown are actives, neighbours in structure and some others; about 2% of the full set was active somewhere.
Shn3 3UTR inh: Schnurri-3 reporter inhibition in Clone20 osteoblasts. Clone20 osteoblast Shn3 3'UTR firefly luciferase, 24 h. inhibition, % at 12.5 µM. 360,000 compounds, 0.52% hits. AID 588674;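 active means mean inhibition of at least 75% with every replicate also reaching 75%; inconclusive means mean inhibition at least 75% but some replicate below; inactive means mean inhibition below 75%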
LGR2 inh: inhibitors of bursicon-induced Drosophila LGR2 receptor cAMP signaling; HEK293 LGR2, CRE-luciferase, bursicon-stimulated, 4 h; inhibition, % at 9.99 µM; 380,000 compounds, 0.35% hits; AID 720647;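 active means drop in luminescence signal, shown as inhibition above about 50% in the replicate tests, limit read from the data, passing the limit was not always enough; inconclusive means probably only some replicates passing the limit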;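 further: agonist challenge used bursicon conditioned medium at about half maximal strength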
KKLEB tox: CF airway cell cytotoxicity counter-screen | KKLEB CF airway cells viability, ATPlite luminescence, overnight; active compounds read low; cells stimulated with P. aeruginosa culture filtrate | activity change (cytotoxicity), % at 5 µM | 360,000 compounds, 0.36% hits;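 active means corrected activity change at or below -50% at 5 µM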
CF NFkB block: cystic fibrosis NF-kB activation inhibition; KKLEB NF-kB-GFP reporter, PAF-induced, GFP fluorescence overnight; inhibition, % at 5 µM; 360,000 compounds, 0.86% hits;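 active means at least 50% inhibition at 5 µM, scaled per plate between neutral and stimulator controls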;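 further: PAF is a Pseudomonas aeruginosa culture filtrate used as stimulus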
PAX8 inh HTS: PAX8 transcriptional activity inhibition; RMG-I TPO-luciferase reporter, SteadyGlo, 24 h; inhibition, % at 12.6 µM; 360,000 compounds, 1.2% hits;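 active means mean replicate inhibition at least 60% with every replicate also reaching 60%; inconclusive means only one of the two criteria is met; inactive means mean below 60% and not all replicates reaching 60%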;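 further: luciferase light reporting Pax8 driven TPO promoter activity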
EWS-Fli block: blocks EWS/Fli oncoprotein-driven transcription; A673 NR0B1-luciferase reporter, viability-normalised; inhibition, % at 12.6 µM; 350,000 compounds, 0.67% hits; AID 651661;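 active means mean inhibition of at least 50% after viability correction, with every replicate also passing that limit; inconclusive means mean reaches 50% but only one of two replicates passes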;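 further: firefly luciferase signal divided by Alamar Blue viability fluorescence both relative to DMSO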
DNA binding: small molecule DNA binding by fluorescence polarization; shares compounds with EWS-Fli block; AC35, µM (top dose mostly 68 µM); 640 compounds, 2% hits; salmon sperm DNA acridine orange fluorescence polarization; AID 720586;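 active means fitted curve reaches a 35% signal fall AC35 below twice the sample's top valid tested dose, actives reach about 48 µM in these data; inactive means the rest, including activity in the rising direction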;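 further: lower polarization ratio signals compound binding to DNA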
Of the large screens only hits and unclear results are named; the others gave an inactive call (follow-up assays come after a bar, where shown); ! = repeats disagree.

C[C@H]1CN([C@@H](C)CO)C(=O)c2cc(NS(=O)(=O)c3ccccc3)ccc2O[C@H]1CN(C)C(=O)NC1CCCCC1	none (no result: Shn3 3UTR inh, KKLEB tox, CF NFkB block)
O=C(CN1C(=O)c2ccccc2S1(=O)=O)c1ccc(OC(F)F)cc1	none (no result: LGR2 inh, PAX8 inh HTS, EWS-Fli block)
CC(=O)[C@@]1(O)CC[C@H]2[C@@H]3CCC4=CC(=O)CC[C@]4(C)[C@H]3[C@@H](O)C[C@@]21C	none
Cc1cccc(/C=N/Nc2ccc3ccccc3n2)c1	LGR2 inh 79, EWS-Fli block 74 | DNA binding inactive
CCOC(=O)c1c(C)[nH]c(C(=O)OCC(=O)Nc2cc(Cl)ccc2OC)c1C	none (no result: LGR2 inh, PAX8 inh HTS, EWS-Fli block)
C(=N\Nc1ccc2ccccc2n1)/c1ccc2c(c1)OCCO2	LGR2 inh 88, PAX8 inh HTS 73, EWS-Fli block 86 | DNA binding inactive
CCc1ccc(/C=C2\SC(=S)N(CCCC(=O)NCCCN3CCOCC3)C2=O)cc1	PAX8 inh HTS 62, EWS-Fli block 85 | DNA binding inactive
CCOC(=O)Cc1csc(NC(=S)NC(=O)c2ccc(C)cc2)n1	EWS-Fli block 82 | DNA binding inactive
Cc1cc(C)c(NS(=O)(=O)c2ccccc2)c(C)c1	none
COc1ccc(S(=O)(=O)Nc2ccc3c(c2)C(=O)N([C@@H](C)CO)C[C@H](C)[C@H](CN(C)C(=O)NC2CCCCC2)OCCCC[C@H](C)O3)cc1	none (no result: Shn3 3UTR inh, KKLEB tox, CF NFkB block)
CN(CC(=O)Nc1ccccc1Cl)C(=O)c1cccc(S(=O)(=O)N2CCN(Cc3ccccc3)CC2)c1	none
CCOc1ccccc1C=NNC(=O)C(=O)NN=Cc1ccccc1OCC	none
COC(=O)[C@@H]1[C@@H](CO)[C@@H]2Cn3c(ccc(/C=C/c4ccccc4)c3=O)[C@@H]2N1C(=O)C1CCCC1	none (no result: Shn3 3UTR inh, KKLEB tox, CF NFkB block, PAX8 inh HTS)
COc1ccccc1NC(=O)N[C@H]1C=C[C@H](CC(=O)N2CCC(Cc3ccccc3)CC2)O[C@@H]1CO	none (no result: Shn3 3UTR inh, KKLEB tox, CF NFkB block)
O=C1/C(=C\c2ccccc2)CN(C(=O)CCN2CCCCC2)C/C1=C/c1ccccc1	Shn3 3UTR inh 94, LGR2 inh 104, KKLEB tox -54, CF NFkB block 91, EWS-Fli block 80 | DNA binding inactive
CCC1C/C(=C\c2cc(OC)c(OC)cc2OC)C(=O)/C(=C/c2cc(OC)c(OC)cc2OC)C1 (centres undefined)	Shn3 3UTR inh inconclusive (no result: LGR2 inh, PAX8 inh HTS, EWS-Fli block)
COc1ccc(/C=C2\SC(=S)N(CCCC(=O)NNC(=O)c3ccccc3O)C2=O)cc1	PAX8 inh HTS 66, EWS-Fli block 77 | DNA binding inactive
COc1ccc(OC)c(N=c2ssnc2Cl)c1	none (no result: LGR2 inh, EWS-Fli block)
COc1cc(/C=N/NC(=O)c2csc3c2CCCC3)cc(OC)c1O	EWS-Fli block 85 | DNA binding inactive
COc1ccc(/C=C2/SC(=S)N(CCCC(=O)Nc3ccccc3C(=O)O)C2=O)cc1	EWS-Fli block 64 | DNA binding inactive
COCCCNc1ccn2nc(-c3ccccc3)cc2n1	LGR2 inh 72, EWS-Fli block 57 | DNA binding inactive
O=C(/C=C/Nc1ccccc1O)c1ccco1	none
O=C(C[C@H]1CC[C@@H](NC(=O)CN2CCOCC2)[C@@H](CO)O1)NCCc1ccccc1	none (no result: Shn3 3UTR inh, KKLEB tox, CF NFkB block)
COC(=O)c1cccc(NC(=O)c2ccc3c(c2)C(=O)N(C(C)(C)C)C3=O)c1	none
CCC1=Nc2cc(C(=O)NCC3CCCO3)ccc2Sc2ccc(Br)cc21 (centres undefined)	EWS-Fli block 55 | DNA binding inactive
O=C1/C(=C/c2ccc3c(c2)OCO3)SC(=S)N1CCC(=O)N(CCO)c1ccccc1	none
COc1cccc(Sc2ccccc2/C=N/NC(N)=O)c1	EWS-Fli block 54 | DNA binding inactive
CC(=O)c1ccc(N=Nc2ccc(C)cc2)cc1	LGR2 inh 73, EWS-Fli block 52 | DNA binding inactive
COc1ccc(Oc2ccc(/C=N/NC(=O)c3cccnc3)cc2[N+](=O)[O-])cc1	none (no result: LGR2 inh)
COc1ccc(S(=O)(=O)Nc2cccc3c2O[C@H](CN(C)Cc2ccc(C(=O)Nc4ccccc4N)cc2)[C@H](C)CN([C@@H](C)CO)C3=O)cc1	EWS-Fli block 57 (no result: Shn3 3UTR inh, KKLEB tox, CF NFkB block, PAX8 inh HTS) | DNA binding inactive
CN(C)c1ccc(N=Nc2ccccc2Br)cc1	LGR2 inh inconclusive, EWS-Fli block 53 | DNA binding inactive
CCc1ccc(S(=O)(=O)c2ccc(-n3nc(C)cc3N)cc2)cc1	EWS-Fli block 53 | DNA binding inactive
COc1cccc2nc3c(C(=O)NCCN(C)C)cccc3cc12	none
N#Cc1cccc(-c2ccc(C3[C@@H]4CN(C(=O)Cc5ccncc5)C[C@H]3N4)cc2)c1 (some centres undefined)	EWS-Fli block 78! (no result: Shn3 3UTR inh, KKLEB tox, CF NFkB block) | DNA binding inactive
Cc1cccc(-c2ccc(C3[C@@H]4CN(C(=O)Nc5ccccc5)C[C@H]3N4)cc2)c1 (some centres undefined)	none (no result: Shn3 3UTR inh, KKLEB tox, CF NFkB block)
Cc1noc(C)c1NC(=O)Nc1ccc2c(c1)C(=O)N([C@@H](C)CO)C[C@@H](C)[C@@H](CN(C)C(=O)C1CCCCC1)OCCCC[C@@H](C)O2	none (no result: Shn3 3UTR inh, KKLEB tox, CF NFkB block)
C[C@H](CO)N1C[C@H](C)[C@H](CN(C)C(=O)C2CCOCC2)Oc2ncc(-c3ccncc3)cc2C1=O	none (no result: Shn3 3UTR inh, KKLEB tox, CF NFkB block, PAX8 inh HTS)
COc1ccc(/C=C2\SC(=O)N(CCCC(=O)Nc3ccc(C(=O)O)cc3)C2=O)cc1	EWS-Fli block 82 | DNA binding inactive
O=C(Nc1cccc(F)c1)N1C[C@@H]2N[C@H](C1)C2c1ccc(-c2cncnc2)cc1 (some centres undefined)	none (no result: Shn3 3UTR inh, KKLEB tox, CF NFkB block)
COc1ccc(C2=Nn3c([n+](C)c4ccccc43)SC2)cc1	PAX8 inh HTS 84, EWS-Fli block 53 | DNA binding inactive
COc1ccc(S(=O)(=O)N=Nc2c(O)[nH]c3ccccc23)cc1	EWS-Fli block 53 (no result: LGR2 inh) | DNA binding inactive
Cc1ccc(/C=N/Nc2cn[nH]c(=O)n2)o1	none
Cc1noc(C)c1S(=O)(=O)Nc1ccc2c(c1)CC(=O)N([C@H](C)CO)C[C@H](C)[C@@H](CN(C)CC1CCCCC1)O2	none (no result: Shn3 3UTR inh, KKLEB tox, CF NFkB block)
Cc1ccc(/C=N/Nc2ccnc3cc(Cl)ccc23)c(C)c1	EWS-Fli block 76 (no result: LGR2 inh) | DNA binding inactive
CC(C)Oc1ccc(Br)cc1C(=O)N/N=C/c1c[nH]c2ccccc12	EWS-Fli block 53 | DNA binding inactive
Cc1ccc(/C=N/Nc2ccc3ccccc3n2)o1	LGR2 inh inconclusive, EWS-Fli block 53 | DNA binding inactive
CCc1ccc(/C=C2\SC(=S)N(CCCC(=O)N3CCN(C)CC3)C2=O)cc1	EWS-Fli block 69 | DNA binding inactive
O=c1cnc2ccccc2n1Cc1ccc(Br)cc1	none
N=C1/C(=C\c2ccc(-c3cccc(Cl)c3)o2)C(=O)N=C2SC=C(c3ccccc3)N12	none (no result: LGR2 inh)
